Mcl-1 Bim block: human Bim-Mcl-1 interaction inhibition | Q07820 | Bead-based flow cytometry, Bim peptide-Mcl-1 binding | inhibition, % at 10 µM | hit rate 0.1% among 190,000 | AID 1009; in the data active means inhibition above about 40%
Target sequence (Q07820 whole entry, looked up): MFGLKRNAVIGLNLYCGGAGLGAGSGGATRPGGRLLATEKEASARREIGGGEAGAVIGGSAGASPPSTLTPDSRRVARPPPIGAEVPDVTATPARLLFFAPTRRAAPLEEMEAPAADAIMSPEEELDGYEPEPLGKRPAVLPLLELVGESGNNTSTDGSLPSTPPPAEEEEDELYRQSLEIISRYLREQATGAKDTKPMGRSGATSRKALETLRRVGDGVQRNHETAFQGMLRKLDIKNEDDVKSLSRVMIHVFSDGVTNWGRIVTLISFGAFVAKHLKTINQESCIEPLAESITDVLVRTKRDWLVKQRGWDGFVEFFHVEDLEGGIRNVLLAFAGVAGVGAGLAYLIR
Mcl1-Noxa inh: Mcl-1/Noxa interaction inhibition; TR-FRET Mcl-1/Noxa peptide binding, 2 h; inhibition, % at 21.7 µM; hit rate 1.5% among 220,000; AID 1022;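 active means compounds that cut the protein-peptide binding signal by more than 50% relative to plate controls in a single-dose test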;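 further: His-tagged Mcl-1 with rhodamine Noxa BH3 peptide and terbium anti-His antibody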
Bcl-xL primary: blocks human Bcl-xL binding to Bim BH3 peptide | inhibition, % at 10.9 µM | Q07817 | GST-Bcl-xL / FITC-Bim BH3 peptide fluorescence polarization | hit rate 0.7% among 320,000;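 active means inhibition above the mean of all tested compounds plus 3 SD, cutoff set per campaign, cut at about 30% in these data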;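 further: inhibitors lower millipolarization by displacing the labeled peptide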
Target sequence (Q07817 whole entry, looked up): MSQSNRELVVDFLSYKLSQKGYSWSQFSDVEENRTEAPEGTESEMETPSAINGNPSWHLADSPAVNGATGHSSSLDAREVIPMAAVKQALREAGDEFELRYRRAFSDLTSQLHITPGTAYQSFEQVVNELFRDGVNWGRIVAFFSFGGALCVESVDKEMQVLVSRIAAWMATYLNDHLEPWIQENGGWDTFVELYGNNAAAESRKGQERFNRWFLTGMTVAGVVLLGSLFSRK
GLD-1 TGE inh: GLD-1-TGE RNA interaction inhibition (C. elegans) | Q17339 | purified GLD-1 + fluorescein TGE RNA, fluorescence polarization | inhibition, % at 5.96 µM | hit rate 0.44% among 320,000;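 active means percent inhibition above a per-plate cutoff, the plate mean of test compounds plus 3 SD, cut at about 30% in these data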
Mcl1 Bid PPI: disrupts binding of human Mcl-1 to Bid peptide. Q07820. TR-FRET Mcl-1/Bid-Dy647 peptide binding, 1536-well. inhibition, % at 21.7 µM. hit rate 0.97% among 220,000. AID 1021;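 active means compounds that cut the binding signal by more than half at the single screening dose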;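 further: His-tagged Mcl-1 with europium anti-His antibody binding Bid BH3 peptide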
MCL1-BIM inh: MCL1-BIM-BH3 interaction inhibition (human) | hit rate 0.68% among 320,000 | AID 2057 | inhibition, % at 10.9 µM | GST-MCL1 / FITC-Bim-BH3 fluorescence polarization;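 active means inhibition above the mean inhibition of all tested compounds plus 3 SD, set per campaign, cut at about 40% in these data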;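 further: higher means more loss of mP so more displacement of Bim peptide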
Numbers stand for hits; – = inactive; · = not tested or not shown. Only some compounds are listed: those with a hit (about 2.3% of all), similar ones and a draw of the others.

SMILES	Mcl-1 Bim block	Mcl1-Noxa inh	Bcl-xL primary	GLD-1 TGE inh	Mcl1 Bid PPI	MCL1-BIM inh
COc1ccc(C(=O)OC(C)C(=O)NC(C)CCc2ccccc2)cc1OC (stereo unspecified)	·	·	–	–	·	–
Cc1cccc(N(CC(=O)Nc2c(C)n(C)n(-c3ccccc3)c2=O)S(C)(=O)=O)c1	–	–	–	–	99	–
O=C(NCC(c1cccnc1)N1CCOCC1)c1cccc(Cl)c1 (stereo unspecified)	–	–	–	–	57	–
COc1cc(OC)cc(C(=O)N[C@H](C(=O)NCc2ccc(F)cc2)C(C)C)c1	·	·	–	–	·	–
Cc1ccccc1C(=O)Nc1ccc(N2CCCC2)cc1	–	–	–	–	–	–
CC(C)[C@H](Nc1nc(-c2ccccc2)nc2c1oc1ccccc12)C(=O)O	–	–	–	–	–	–
Cn1c(-[n+]2c(-c3ccccc3)cc(-c3ccccc3)cc2-c2ccccc2)nc2cc([N+](=O)[O-])ccc21	–	64	–	–	–	–
Cc1ccccc1-n1nnnc1SCC(=O)c1c(N)n(C)c(=O)n(C)c1=O	·	54	–	–	–	–
COc1ccc(N2CCN(C(=O)c3ccc4c(c3)OCO4)CC2)cc1	–	–	–	–	86	–
CC(/C=C1\SC(=S)N(CCCC(=O)Nc2ccc(C(=O)O)c(O)c2)C1=O)=C\c1ccccc1	–	111	–	–	94	–
CC(=O)Nc1nc2n(n1)C(c1ccc(F)cc1)C=C(c1ccccc1)N2 (stereo unspecified)	–	–	52	37	–	47
CCn1cc(C(=O)Nc2cccc(C(=O)OC)c2)c(=O)c2ccc(C)nc21	·	·	–	–	·	–
O=[N+]([O-])c1ccccc1/C=C/C=N/n1c(-c2cc(-c3ccccc3)n[nH]2)n[nH]c1=S	·	58	–	–	–	–
Cc1cccc(C(=O)N[C@H](C(=O)OCc2cc(=O)n3c(n2)sc2ccccc23)C(C)C)c1	–	69	–	–	–	–
Cc1ccc(CNC(=O)COc2ccc(C)nc2[N+](=O)[O-])cc1	–	–	–	–	–	–
N#C/C(=C\c1ccc([N+](=O)[O-])o1)C(=O)Nc1ccc(F)cc1	–	64.7	41.0	–	–	–
Clc1ccccc1OCCN1CCCCC1	–	–	–	–	–	–
CCc1nnc(NS(=O)(=O)c2ccc(NC(=S)NC(=O)/C=C/c3ccc(OC)cc3)cc2)s1	–	–	–	–	–	–
COCCN(CC(=O)Nc1cccc(C)c1C)C(=O)C1(c2ccc(Cl)cc2)CCC1	·	·	·	–	·	·
CCNC(=O)/C(=C\c1ccc2c(c1)OCO2)NC(=O)c1ccc(Br)cc1	–	–	–	–	–	–
CC1(OC(=O)C2CCCC2)C(=O)C=C2C=C(c3ccsc3)N(CC3CC3)C=C2C1=O (stereo unspecified)	·	–	–	–	–	–
Cc1nc2ccccc2c2c(N)c3ccccc3n12	–	–	35	–	–	–
Brc1ccc(Nc2nc3ccccc3n3nnnc23)cc1	–	–	–	–	–	–
Cc1cc(NC(=O)CSc2nc(-c3ccccc3)cs2)no1	–	–	–	–	–	–
Nc1nc(Cl)cc(N2CCC(c3cc(-c4ccc(Cl)cc4Cl)n[nH]3)CC2)n1	–	66	–	–	–	–
SMILES	Mcl-1 Bim block	Mcl1-Noxa inh	Bcl-xL primary	GLD-1 TGE inh	Mcl1 Bid PPI	MCL1-BIM inh
Cc1ccc(Nc2nc(-c3ccc(O)c(O)c3)cs2)nc1	–	54	·	·	–	·
CCOc1ccc(-c2nnc(-c3ccccc3)o2)cc1	–	–	–	–	–	–
CC(C)=CCN1CCN(C/C(Cl)=C/c2ccccc2)CC1CCO (stereo unspecified)	·	–	–	–	–	–
CN1CCN(S(=O)(=O)c2ccc(NC(=S)NC(=O)c3ccccc3)cc2)CC1	–	–	–	–	–	–
Cc1ccc(C(=O)NCC(=O)OC(C)C(=O)Nc2ccc(N(C)C)cc2)cc1C (stereo unspecified)	–	71	–	–	–	–
COc1ccc(OCCCCOc2ccccc2Cl)cc1	–	·	–	–	–	–
Cc1ccc(/C=C/C(=O)Nc2cccc(S(=O)(=O)N3CCOCC3)c2)o1	–	53	–	–	–	–
COc1ccc(NS(=O)(=O)c2ccc(NC(=S)NC(=O)/C=C/c3ccccc3)cc2)nn1	–	58	–	–	–	–
Cc1ccc2[nH]cc(S(=O)(=O)c3ccc(F)cc3)c(=O)c2c1	·	·	–	–	·	–
O=C1c2cccnc2C(Nc2ccc(F)c(Cl)c2)N1Cc1cccs1 (stereo unspecified)	–	–	–	–	52	–
O=C(Nc1ccc(N2CCOCC2)cc1)Nc1ccc2nsnc2c1	–	61	–	–	–	–
COCCn1c(SCC(=O)NC(=O)NCc2ccccc2)nc2ccccc21	–	–	–	–	56	–
CC(C)NC(=S)N/N=C/c1sc(N2CCCCC2)nc1-c1cccs1	–	–	–	–	–	–
O=C1NC(c2ccccc2Cl)=N/C1=C/c1ccco1	·	61	–	–	–	–
Cc1cccc(Nc2nc3c(S(=O)(=O)c4ccccc4)nnn3c3ccccc23)c1	–	–	–	–	57	–
COC(=O)c1c(NC(=O)Cc2cccs2)sc2c1CCCC2	–	80	–	–	–	–
Cc1ccc(/C=C/C(=O)NCc2ccc(S(N)(=O)=O)cc2)o1	–	53	·	·	–	·
O=[N+]([O-])c1ccc2c(c1)ncn2-c1ccccc1	–	–	–	–	82	–
CN(C(=O)c1coc(=O)c2ccccc12)c1ccc(Br)cc1	–	–	–	–	–	–
COc1ccccc1CNC(=O)Cc1ccccc1	·	·	–	–	·	–
O=C(CC1C(=O)NCCN1C(=O)Nc1ccc(F)cc1)Nc1ccc(F)cc1 (stereo unspecified)	·	–	–	–	–	–
O=C(O)[C@@H]1[C@H]2C[C@H]3c4[nH]c5ccccc5c4CCN3C[C@@H]2CC[C@@H]1O	·	·	–	–	·	–
Nc1ccc(O)c2c(=O)cc(-c3ccccc3Cl)oc12	–	–	–	–	–	–
COc1ccc(CCNC(=O)CCCN2C(=O)c3ccccc3C2=O)cc1OC	–	–	–	–	61.9	–
CCN1C(=O)C2(SC(NC(C)=O)=NN2C(C)=O)c2cc(C)ccc21 (stereo unspecified)	–	–	–	–	–	–
SMILES	Mcl-1 Bim block	Mcl1-Noxa inh	Bcl-xL primary	GLD-1 TGE inh	Mcl1 Bid PPI	MCL1-BIM inh
Cc1ccc(S(=O)(=O)NCC(=O)OCC(=O)NCc2ccco2)cc1	·	·	·	–	·	·
CC(C)c1ccc(S(=O)(=O)/N=C2/C=CC(=O)c3ccccc32)cc1	–	77.7	·	·	–	·
COc1cccc(-c2nn(C)c3sc(C(=O)NCc4ccc5c(c4)OCO5)cc23)c1	–	–	–	–	–	–
N#Cc1c(NC(=O)CSc2nnc(-c3ccco3)n2-c2ccccc2)sc2c1CCC2	–	–	–	–	–	–
CC(=O)Nc1ccc(C=NNc2ccc([N+](=O)[O-])cc2S(=O)(=O)Nc2ccccc2C(=O)O)cc1	·	·	·	–	·	·
COc1ccc(NC(=O)c2cc(C(=O)Nc3ccc(OC)cc3OC)cc([N+](=O)[O-])c2)c(OC)c1	·	·	–	–	·	–
COc1ccc(-c2nnc(-c3cc4c(ccc5ccccc54)oc3=O)o2)cc1	–	63.8	–	–	–	–
CCC(C(=O)N1CCN(c2ncccn2)CC1)c1ccccc1 (stereo unspecified)	·	–	–	–	–	–

Compound activity: PubChem BioAssay, several laboratories
